Test results taken from PubChem BioAssay (NCATS).
Inconclusive results are not listed. The source made the active and inactive calls. Unless noted, the call rests on the fitted dose curve; in most records, active means well fitted curve in the direction sought with a large enough effect; inconclusive means small, poorly fitted or top-dose-only effect, or another doubt; inactive means no such curve, though single readings can be large; an effect the other way counts as inactive or inconclusive.

Key:
[1] = target: Voltage-gated inwardly rectifying potassium channel KCNH2 (Homo sapiens) (UniProt Q12809); test: qHTS Assay for Small Molecule Inhibitors of the Human hERG Channel Activity (AID 588834);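 further: top concentration of the series differs between compounds; on the % scale 0 is the no-effect control and ±100 the full control effect; lower thallium flux fluorescence means stronger hERG block; nearly all actives have a fitted effect of over 50% in size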
Sequence of Voltage-gated inwardly rectifying potassium channel KCNH2 (Homo sapiens) (Q12809 whole entry, looked up): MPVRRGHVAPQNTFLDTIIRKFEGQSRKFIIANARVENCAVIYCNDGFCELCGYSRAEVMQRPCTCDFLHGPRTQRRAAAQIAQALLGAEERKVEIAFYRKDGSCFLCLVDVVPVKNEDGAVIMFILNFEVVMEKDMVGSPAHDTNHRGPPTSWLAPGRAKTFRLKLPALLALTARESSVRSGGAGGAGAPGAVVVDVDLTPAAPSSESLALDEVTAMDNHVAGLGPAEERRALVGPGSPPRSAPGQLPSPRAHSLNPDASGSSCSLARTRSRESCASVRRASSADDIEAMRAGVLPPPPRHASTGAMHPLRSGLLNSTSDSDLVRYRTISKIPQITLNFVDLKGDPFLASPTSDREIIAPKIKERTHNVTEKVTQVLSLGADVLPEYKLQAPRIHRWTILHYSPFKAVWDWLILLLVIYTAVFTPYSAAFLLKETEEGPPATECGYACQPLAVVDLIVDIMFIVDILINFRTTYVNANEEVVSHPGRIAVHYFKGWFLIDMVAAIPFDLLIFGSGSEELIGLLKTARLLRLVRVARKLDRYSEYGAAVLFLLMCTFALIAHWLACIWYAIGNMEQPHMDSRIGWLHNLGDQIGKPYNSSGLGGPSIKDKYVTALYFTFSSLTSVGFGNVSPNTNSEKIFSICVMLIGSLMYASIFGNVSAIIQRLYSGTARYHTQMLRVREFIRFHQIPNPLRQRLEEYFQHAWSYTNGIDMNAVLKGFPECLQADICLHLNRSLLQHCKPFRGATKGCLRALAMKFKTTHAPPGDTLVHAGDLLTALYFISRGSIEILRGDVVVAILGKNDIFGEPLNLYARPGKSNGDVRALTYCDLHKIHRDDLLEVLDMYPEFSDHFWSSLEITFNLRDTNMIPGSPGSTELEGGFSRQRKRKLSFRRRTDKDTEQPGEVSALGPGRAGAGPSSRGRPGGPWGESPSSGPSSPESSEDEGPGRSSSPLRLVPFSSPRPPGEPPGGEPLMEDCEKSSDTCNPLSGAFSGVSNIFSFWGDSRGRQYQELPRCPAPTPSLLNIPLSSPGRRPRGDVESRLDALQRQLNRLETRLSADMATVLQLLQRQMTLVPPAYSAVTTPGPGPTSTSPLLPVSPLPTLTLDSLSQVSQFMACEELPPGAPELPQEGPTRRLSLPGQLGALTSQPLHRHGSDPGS
In short: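 Thallium-flux (FluxOR) read-out on FDSS: fluorescence read 10 s before and 2 min after stimulation buffer. hERG-BacMam-transduced U2OS cells, compound exposure about 10 min. AC50 by standard Hill equation.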

[2] = target: Luciferin 4-monooxygenase (Photinus pyralis) (UniProt P08659); test: Biochemical firefly luciferase enzyme assay for NPC (AID 624030); further: nearly all actives have a fitted effect of over 70% in size; further: potency means the concentration at half of the fitted maximal effect
Sequence of Luciferin 4-monooxygenase (Photinus pyralis) (P08659 whole entry, looked up): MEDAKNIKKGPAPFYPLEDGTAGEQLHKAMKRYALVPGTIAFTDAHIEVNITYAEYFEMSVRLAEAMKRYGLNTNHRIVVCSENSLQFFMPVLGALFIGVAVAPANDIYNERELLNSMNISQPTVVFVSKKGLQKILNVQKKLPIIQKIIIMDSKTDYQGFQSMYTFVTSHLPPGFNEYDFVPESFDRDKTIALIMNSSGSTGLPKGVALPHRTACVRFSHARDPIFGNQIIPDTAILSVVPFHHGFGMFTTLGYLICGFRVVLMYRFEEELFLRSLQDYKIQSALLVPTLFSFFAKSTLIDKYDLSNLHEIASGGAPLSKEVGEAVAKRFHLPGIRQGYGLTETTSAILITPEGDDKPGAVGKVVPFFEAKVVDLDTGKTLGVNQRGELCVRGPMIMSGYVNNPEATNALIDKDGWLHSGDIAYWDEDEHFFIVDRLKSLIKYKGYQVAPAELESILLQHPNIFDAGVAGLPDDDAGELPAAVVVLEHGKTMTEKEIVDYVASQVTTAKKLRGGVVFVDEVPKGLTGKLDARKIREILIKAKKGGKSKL
In short: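 Direct inhibition of firefly luciferase enzyme (10 nM final, 50 mM Tris Acetate) assessed by luminescence within 5 minutes. Percent activity scaled between DMSO and PTC124 positive control, with concentration-effect curves classified by fit quality and response.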

[3] = S16 Schwann cell PMP22 intronic element beta-lactamase assay (AID 624044; calls by dose curve;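 further: 0% = DMSO and -100% = potassium clavulanate positive control; nearly all actives have a fitted effect of over 15% in size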); details: S16 rat Schwann cells, PMP22 element beta-lactamase FRET, 24 h; ratio activity, negative = inhibition: at 38.3 µM (top of the series) unless noted
In short: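 Beta-lactamase reporter under a PMP22 intronic regulatory element in stable S16 rat Schwann cells; 24 h compound exposure. 460 nm blue signal normalized between DMSO (0%) and potassium clavulanate, with 535 nm FRET tracking viability; curves classed by r2 and response.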

[4] = S16 Schwann cell viability assay (CellTiter-Glo assay) (AID 624031);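 further: native untransfected S16 rat Schwann cells; cellular ATP luminescence as a viability measure; plate controls were DMSO-treated cells for no effect and cell-free wells for full effect; nearly all actives have a fitted effect of over 70% in size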
In short: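 Parental S16 cells, 24 h compound, 37 °C. ATP-luminescence viability; DMSO = 0% activity, empty wells as reference; curves classified by fit quality and efficacy.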

[5] = S16 Schwann cell PMP22 intronic element firefly luciferase assay (AID 624032); further: nearly all actives have a fitted effect of over 30% in size; further: potency means the concentration at half of the fitted maximal effect
In short: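 Luciferase reporter of PMP22 intronic-element expression in stably transfected S16 rat Schwann cells, read by ONE-Glo luminescence after 24 h compound exposure at 37 C. Activity scaled between DMSO (0%) and positive-control PTC124; concentration-effect curves quality-classified.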

[6] = qHTS assay for small molecule activators of the p53 signaling pathway (AID 651743; active means well fitted activation curve with a large enough effect in the signal ratio, not every such curve was filed as active; the % refers to the signal ratio; further: % of control where 0% means no effect); details: HCT-116 p53RE-bla, beta-lactamase FRET ratio, 16 h; activation: stronger effect = higher value
In short: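 A beta-lactamase reporter under p53 response element control, stably carried by HCT-116 cells, reported pathway activation. Test compounds were applied for 16 hours at 37 C, and fluorescence was measured 2 hours after adding the B/G FRET substrate.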

[7] = qHTS assay for environmental chemicals that activate the Aryl hydrocarbon Receptor (AhR) signaling pathway (AID 651777); details: 1A2-DRE human hepatoma cells, luciferase, 24 h; activation: stronger effect = higher value; further: % of control where 0% means no effect; nearly all actives have a fitted effect of over 15% in size
In short: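 Reporter gene assay: hepatoma cells with DRE/CYP1A2-luciferase, 24 hr compound incubation at 37 C, 5% CO2, luminescence after One-Glo (30 min, RT).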

[8] = target: Peroxisome proliferator-activated receptor alpha (Homo sapiens) (UniProt Q07869); test: qHTS assay for small molecule agonists of the peroxisome proliferator-activated receptor alpha (PPARalpha) signaling pathway (AID 651778); details: PathHunter PPARalpha complementation, chemiluminescence, 6 h; stronger effect = higher value; further: % of control where 0% means no effect
Sequence of Peroxisome proliferator-activated receptor alpha (Homo sapiens) (Q07869 whole entry, looked up): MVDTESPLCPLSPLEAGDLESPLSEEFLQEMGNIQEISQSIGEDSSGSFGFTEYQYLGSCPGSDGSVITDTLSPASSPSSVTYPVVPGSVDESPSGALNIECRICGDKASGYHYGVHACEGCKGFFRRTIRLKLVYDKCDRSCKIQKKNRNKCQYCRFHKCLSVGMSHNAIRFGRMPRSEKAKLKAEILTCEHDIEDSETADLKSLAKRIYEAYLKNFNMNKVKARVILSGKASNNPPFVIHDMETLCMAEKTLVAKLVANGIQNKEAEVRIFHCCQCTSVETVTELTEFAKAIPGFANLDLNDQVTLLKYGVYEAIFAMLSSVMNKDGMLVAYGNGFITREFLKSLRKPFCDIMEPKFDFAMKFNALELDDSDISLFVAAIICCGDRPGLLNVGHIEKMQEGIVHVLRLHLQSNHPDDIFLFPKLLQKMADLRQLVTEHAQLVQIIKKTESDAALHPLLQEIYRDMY
In short: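 Chemiluminescence from complemented enzyme reported PPARalpha activation in cells after 6 hr of compound treatment at 37 C. The detection reagent was incubated for 60 min at room temperature, and compounds were scored as agonists.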

[9] = qHTS assay for small molecule agonists of the antioxidant response element (ARE) signaling pathway (AID 651741; active means well fitted activation curve with a large enough effect in the signal ratio; the % refers to the signal ratio; further: % of control where 0% means no effect)
In short: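 Agonist activity is measured as ARE-driven beta-lactamase expression in a stable HepG2 reporter line, using 16 h compound treatment at 37 C and a FRET substrate fluorescence readout after 2 h.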

[10] = qHTS assay for small molecule activators of the nuclear factor-kappa B (NF-kB) signaling pathway (AID 651749; active means well fitted activation curve with a large enough effect in the signal ratio; the % refers to the signal ratio; further: % of control where 0% means no effect); details: NF-kB-bla ME-180 cells, beta-lactamase FRET ratio, 16 h; stronger effect = higher value
In short: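 FRET-based beta-lactamase detection in ME-180 cells reports NF-kB response-element-driven transcription following overnight (16 hr) compound treatment.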

[11] = qHTS assay for small molecule disruptors of the mitochondrial membrane potential - 1 hr assay (AID 651754; calls by dose curve; further: on the % scale 0 is the no-effect control and ±100 the full control effect; nearly all actives have a fitted effect of over 35% in size)
In short: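 In this qHTS format, a 1 hr compound treatment of HepG2 cells precedes Mito-MPS staining, and membrane potential is judged from aggregate (red) against monomer (green) fluorescence intensity.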

[12] = qHTS assay for small molecule disruptors of the mitochondrial membrane potential - 5 hr assay (AID 651755; calls by dose curve; further: on the % scale 0 is the no-effect control and ±100 the full control effect; nearly all actives have a fitted effect of over 40% in size)
In short: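 Membrane-potential dye readout: red aggregate (540 ex/590 em) versus green monomer (490 ex/535 em) fluorescence after 30 min dye loading, following 5 hr compound exposure at 37C of overnight-plated HepG2 cells.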

[13] = target: Tumor necrosis factor (Homo sapiens) (UniProt P01375); test: qHTS assay to identify small molecules that stimulate Tumor Necrosis Factor-alpha (TNF-alpha) secretion (AID 651757; active means well fitted curve in the direction sought with a large enough effect in the signal ratio; the % refers to the signal ratio; further: 0% is about no effect)
Sequence of Tumor necrosis factor (Homo sapiens) (P01375 whole entry, looked up): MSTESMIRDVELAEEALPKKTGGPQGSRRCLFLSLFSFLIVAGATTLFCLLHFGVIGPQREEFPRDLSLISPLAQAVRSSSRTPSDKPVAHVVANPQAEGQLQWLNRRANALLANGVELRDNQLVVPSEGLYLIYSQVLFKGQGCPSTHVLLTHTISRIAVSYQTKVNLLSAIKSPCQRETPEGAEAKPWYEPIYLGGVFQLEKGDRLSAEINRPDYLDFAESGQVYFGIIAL
In short: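 Using 3000 THP-1 cells per well, compounds and controls were applied for 17 hrs at 37 C. Detection followed with two labeled anti-TNF-alpha antibodies (cryptate donor, XL665 acceptor) for 3 hr at room temperature, measured by TR-FRET.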

CCOc1ccc(NC(=S)Nc2ccc(OCC)cc2)cc1
inactive: Potency [1] | Potency [2] | ratio activity, negative = inhibition [3] -1.68%

O=C(OCc1ccccc1)c1cccnc1
inactive: Potency [1] | Potency [4]

O=[N+]([O-])c1c(Cl)cccc1-c1c[nH]cc1Cl
inactive: Potency [2] | Potency [4] | Potency [5] | ratio activity, negative = inhibition [3] -0.605%

CC(C)(C)CC(C)(C)c1cc(Cc2cc(C(C)(C)CC(C)(C)C)cc(-n3nc4ccccc4n3)c2O)c(O)c(-n2nc3ccccc3n2)c1
inactive: Potency [2] | Potency [4] | Potency [5]

c1ccc(-n2cnnn2)cc1
inactive: Potency [2] | Potency [4] | Potency [5]

CC1CCCCN1CCCOC(=O)c1ccccc1 (centres undefined)
inactive: Potency [2] | Potency [4] | Potency [5]

CCCCCCCCCCCCCCCCCC(=O)OCC(C)O (centres undefined)
inactive: Potency [1] | Potency [5] | ratio activity, negative = inhibition [3] -0.254%

CC1CCC(NC(=O)N(CCCl)N=O)CC1 (centres undefined)
inactive: Potency [1] | Potency [5] | ratio activity, negative = inhibition [3] 2.89%

CN(C)CCCSc1ccccc1NC(=O)/C=C/c1ccccc1
inactive: Potency [2] | Potency [4] | Potency [5]

C[C@@](Cc1ccc(O)c(O)c1)(NN)C(=O)O
inactive: Potency [1] | Potency [4]

O=C(OCc1ccccc1)c1ccc(O)cc1
inactive: Potency [1] | Potency [5] | ratio activity, negative = inhibition [3] -2.42% | activation [6] -6.7% | activation [7] 0.611% | max response [8] -0.0988%

CCC(O)c1ccccc1 (centres undefined)
inactive: Potency [2] | Potency [4] | Potency [5]

C(=C\c1ccncc1)/c1ccccc1
inactive: Potency [1] | Potency [5] | ratio activity, negative = inhibition [3] -6.31%

O=C1CCC(=O)N1CO
inactive: Potency [1] | Potency [4] | Potency [5]

ClC(Cl)Cl
inactive: Potency [1] | Potency [5] | ratio activity, negative = inhibition [3] 4.84% | Potency [9] | activation [6] 0.456% | activation [10] -1.06% | Potency [11] | Potency [12] | Potency [13] | activation [7] -0.58% | max response [8] 0.366%

COc1ccc(/C=C/C(=O)OCCC(C)C)cc1
active: Potency [2] 11.4 µM
inactive: Potency [4] | Potency [5]

CC(C)c1nc(N(C)S(C)(=O)=O)nc(-c2ccc(F)cc2)c1/C=C/C(O)CC(O)CC(=O)O (centres undefined)
inactive: Potency [2] | Potency [4] | Potency [5] | ratio activity, negative = inhibition [3] 3.3%

COc1cc(C)c(/C=C/C(C)=C/C=C/C(C)=C/C(=O)O)c(C)c1C
active: Potency [5] 0.572 µM
inactive: Potency [1] | Potency [4] | ratio activity, negative = inhibition [3] -28.2%

O=P(O)(O)OP(=O)(O)O
inactive: Potency [2] | Potency [4]
active: Potency [5] 1.81 µM

CCC(Cc1c(I)cc(I)c(O)c1I)C(=O)O (centres undefined)
inactive: Potency [1] | Potency [4] | Potency [5] | ratio activity, negative = inhibition [3] 3.55%

O=C(O[C@H]1CN2CCC1CC2)N1CCc2ccccc2[C@@H]1c1ccccc1
inactive: Potency [2]

CN(C)C=Nc1c(I)cc(I)c(CCC(=O)O)c1I
inactive: Potency [1] | Potency [4] | Potency [5] | ratio activity, negative = inhibition [3] 2.26%

CC(C)=CCC/C(C)=C/C=C/C(C)=C/C=C/C(C)=C/C=C/C=C(C)/C=C/C=C(C)/C=C/C=C(\C)CCC=C(C)C
inactive: Potency [2] | Potency [4] | Potency [5]

O=C1c2ccccc2C(=O)C1c1ccc(Cl)cc1
inactive: Potency [1] | Potency [4] | Potency [5] | ratio activity, negative = inhibition [3] -9.28%

O=C1N=C2SCCN2C(=O)C1Cc1ccc(Cl)cc1 (centres undefined)
inactive: Potency [2] | Potency [4] | Potency [5] | ratio activity, negative = inhibition [3] 0.0729%
